Bioassay records deposited in PubChem by National Center for Advancing Translational Sciences (NCATS).
KDM5B inhibitor: blocks human KDM5B histone demethylase activity | Q9UGL1 | KDM5B demethylase, FDH-coupled NADH fluorescence (FDH is formaldehyde dehydrogenase) | Potency, µM (top dose mostly 57.7 µM), most hits filed as inhibitors | 2.6% of 220,000 active | AID 1347165; active = well fitted inhibition curve with a large enough effect; inconclusive = small, poorly fitted or top-dose-only effect; inactive = no such curve, though single readings can be large or run the other way; also: potency is read from the fitted curve at half-maximal effect; 0% is about no effect; nearly all actives have a fitted effect of over 70% in size
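KDM5BΔAP (200 nM final) in 50 mM HEPES pH 7.5, 0.01% Tween-20 was preincubated 10 min at RT with compound over a concentration range. Substrate mix (H3K4me3 12.5 µM, α-KG 25 µM, Fe²⁺, ascorbate, NAD⁺, FDH) was added, and NADH fluorescence change over 30 min gave dose-response curves.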
IP6K1 inhibitor: inhibitors of human IP6K1 | Q92551 | IP6K1 kinase, ADP-Glo luminescence, 2 h; active compounds read low | activity change, % (series mostly up to about 58 µM) | 0.81% of 140,000 active | AID 1645851; in the data active = activity change below about -25%; also: % is scaled to controls: 0 for no effect and ±100 for the full control effect
Target sequence (Q92551 whole entry, looked up): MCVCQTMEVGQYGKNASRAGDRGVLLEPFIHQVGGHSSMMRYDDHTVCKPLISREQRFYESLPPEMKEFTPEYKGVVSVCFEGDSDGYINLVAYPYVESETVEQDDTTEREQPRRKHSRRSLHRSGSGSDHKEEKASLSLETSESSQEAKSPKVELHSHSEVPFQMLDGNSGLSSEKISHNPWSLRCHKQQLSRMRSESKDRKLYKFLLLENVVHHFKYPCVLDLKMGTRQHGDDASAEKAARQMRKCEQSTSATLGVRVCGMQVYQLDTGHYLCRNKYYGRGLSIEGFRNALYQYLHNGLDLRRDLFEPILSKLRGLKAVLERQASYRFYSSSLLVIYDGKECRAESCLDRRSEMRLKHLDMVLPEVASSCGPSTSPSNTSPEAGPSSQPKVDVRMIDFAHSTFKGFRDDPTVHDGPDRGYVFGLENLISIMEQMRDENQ
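ADP-Glo luminescence measures ADP made by human IP6K1 during a 2 h RT reaction with ATP/IP6 (mix at 1.3 mM/130 uM); top library doses 57.5 and 19.1 uM final.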
* = called active by the depositor; i = inactive; ? = inconclusive; . = no result given. Only some compounds are listed: those with a hit (about 2.8% of all), similar ones and a draw of the others.

SMILES | KDM5B inhibitor | IP6K1 inhibitor
COc1ccc(F)cc1C(=O)NCc1cc2n(n1)CCN(C(=O)N(C)C)C2 | i | -4.4
COCCNc1ncc(-c2ccc(O)cc2)c2c1OCC2 | 31.6µM* | -15.8
Cc1ccc(CC(=O)N2CCc3cn(C)c4cccc(c34)C2)cc1 | 28.2µM* | 1.9
CCc1noc(C)c1C(=O)N[C@H](c1ccc2c(c1)CCO2)C1CC(O)C1 (stereo partly drawn) | i | 16.0
C[C@@H](O)[C@H](N)C(=O)NCc1nc(-c2cccc(F)c2)c(-c2ccccn2)[nH]1 | ? | -0.5
Cc1ccc(S(=O)(=O)N2CCCN(C(=O)c3cnn(Cc4ccccc4Cl)c3)CC2)cc1 | i | .
Cc1cccc(-c2ccc3c(c2)C(=O)N2CC[C@H](NC(=O)c4cccs4)C[C@H]2C(=O)N3)c1C | ? | 5.3
CC(=O)Nc1ccc(OCC(=O)N2CCC(C)CC2)nc1 | i | 13.9
O=C(Nc1ccc(Cl)cc1Cl)c1cccn2nccc12 | 31.6µM* | -8.4
COc1ccc(C(=O)NCc2nnc3c(-c4nc(C)no4)cccn23)cc1 | 25.1µM* | 29.7
CCCn1cc(C(=O)NCC2COc3cc(OC)ccc3C2)c(C)n1 (stereo not drawn) | i | -1.0
Cc1ccc(C)c(N2CCN(c3nc4c(S(=O)(=O)c5ccccc5)nnn4c4ccc(Cl)cc34)CC2)c1 | i | 12.1
CC(C)CNC(=O)C(C)(C)Oc1nn(C(C)C)c2ccc(CN3CCOCC3)cc12 | 35.5µM* | 3.2
CN(C)c1ccc(-c2nc(C3CC(=O)N(c4ccc(Cl)cc4)C3)no2)cc1 (stereo not drawn) | 3.98µM* | 0.0
COc1ccc(C(=O)N2CCC(N3C(=O)C(OC)C34CCOCC4)CC2)cn1 (stereo not drawn) | i | -7.5
CNC(=O)c1cc(-c2cccc(OC)c2OC)cc2c1OCCN2Cc1cccnc1 | 31.6µM* | -20.2
CCOc1ccc(-c2ccnc(N3CCNC(C)C3)n2)cc1C(=O)O (stereo not drawn) | 28.2µM* | 4.4
CCn1cnnc1CC1CCN(C(=O)c2ccccc2)CC1 | i | 17.8
COCCNc1ncc(-c2ccc(OC)c(OC)c2)c2c1OCC2 | 35.5µM* | -2.4
O=C(Cn1cccc1-c1nc(-c2ccc(F)cc2)no1)Nc1ccc2c(c1)OCO2 | i | 12.0
Cc1ccc(-c2ccc(CCC(=O)O)n2-c2ccc(C)c(Cl)c2)cc1 | ? | -22.5
Cc1cc(C)cc(NC(=O)c2cc(-c3ccc[nH]3)n[nH]2)c1 | i | 21.9
COc1cccc(C(=O)N2CCC(C(=O)N3CCC(c4ccccc4)CC3)CC2)c1 | . | 10.2
O=C(C1CCc2ncc(-c3ccsc3)n2C1)N1CCN(c2ccccn2)CC1 (stereo not drawn) | 25.1µM* | 13.0
COc1ccc(C2Sc3ccccc3NC3=C2C(=O)c2ccccc23)cc1OC (stereo not drawn) | i | .
SMILES | KDM5B inhibitor | IP6K1 inhibitor
CCC(CO)NS(=O)(=O)c1ccc(Cl)c(C)c1 (stereo not drawn) | i | .
O=C(NNC(=O)C1CCC(c2ccccc2)CC1)c1ccccc1Cl (stereo not drawn) | i | .
C=C1C[C@]23C[C@H]1CC[C@H]2C1=C[C@H]2OC(=O)[C@@](C)([C@H]1[C@@H]3C(=O)O)[C@H]2O | . | -4.4
CCNC(=O)Cc1c[nH]c2ncc(-c3cccnc3OC)cc12 | 39.8µM* | -14.2
CC(C)(C)CN1CCC2(CC1)COc1ccccc1[S+](=O)([O-])N2 | ? | 10.4
O=C(Cc1ccccc1)Nc1sc2c(c1C(=O)Nc1ccc(Cl)cc1)CCCC2 | ? | -30.4*
COc1ccc(CC(=O)Nc2ccc3n(c2=O)C[C@H]2C[C@@H]3CN(C(=O)Nc3ccc(OC)cc3)C2)cc1 | i | -3.9
O=C(c1ccccc1)N1CC2(CCCN2C2COC2)Cc2ccccc21 (stereo not drawn) | i | 2.5
COc1ccc(Cn2c(C(C)NC(=O)OCc3ccccc3)nc3cccnc32)cc1 (stereo not drawn) | i | 20.0
Clc1cccc(Nc2nc(-c3ccncc3)nc3ccccc23)c1 | i | .
OC(CNCc1cccc(Oc2nnnn2-c2ccccc2)c1)c1ccccc1 (stereo not drawn) | i | .
CCN(CC)C(=O)[C@@H]1C[C@@H](NC(=O)c2ccn(CC)c(=O)c2)CN1C(C)=O | 28.2µM* | -6.6
CCCCN(C)c1ncnc2c1sc1nc(-c3ccco3)c3c(c12)CC(C)(C)OC3 | i | .
Cc1ccc(NC(=O)c2cc(-c3ccc[nH]3)n[nH]2)cc1C | i | 11.8
O=C(Nc1ccc(Cl)cc1)c1nc2c(o1)CCN(Cc1cccc(F)c1)CC2 | ? | -16.9
O=C(NC1CCCC1)C1(CCO)CCN(c2ncccn2)C1 (stereo not drawn) | ? | 2.5
O=C(NC1CCCCC1)N1Cc2[nH]cnc2C[C@H]1c1nc(-c2cccc([N+](=O)[O-])c2)no1 | 3.98µM* | -23.1
